Test results taken from PubChem BioAssay (NCI).
Compounds without any hit were thinned out: in the full panel of roughly 83,000, 20% have a hit.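 Cell lines were cultured in 96-well plates, exposed to a single compound concentration, and assessed for percent growth 48 hours later.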 Active and inactive are the calls of the source.

test system: NCI-H226 lung; experiment: NCI-60 one-dose screen, 48 h (100 = growth as untreated, 0 = no growth, -100 = all killed); settings: 10 µM unless noted
Description: Growth inhibition of the NCI-H226 human Non-Small Cell Lung tumor cell line is measured as a screen for anti-cancer activity. Cells are grown in 96 well plates and exposed to the test compound for 48 hours. Compounds are tested at a single concentration, which is 10^-5 M for most compounds. The reported endpoint is percent growth (GI% or GIPRCNT), where numbers from 0 - 100% represent growth inhibition, and numbers from -100% - 0 represent cell death. For example, a value of 40 represents 60% growth inhibition. A value of 0 means no net growth occurred over the course of the experiment. A value of -40 indicates 40% of cells at the beginning of the experiment died by the end of the experiment. A value of -100 means all cells are dead at the end of the experiment.
NCI-60 Human Tumor Cell Lines Screen was performed using the standard one-dose NCI protocol, which is described in more detail at https://dtp.cancer.gov/discovery_development/nci-60/default.htm.
Compounds with GIPRCNT values below 10 were considered active. Activity score was based on GIPRCNT using the following formula: […]
Score is 0 for GIPRCNT values of 100 or above, 50 for GIPRCNT values of 0, and 100 for GIPRCNT values of -100.

Compound | growth
C=C(C(N)=O)C(N)C(=O)O (stereo not given) | 112% (inactive)
Cc1cc(I)nc2ccccc12 | 104% (inactive)
O=[N+]([O-])/C(=C/c1ccccc1)c1ccccc1 | 97.5% (inactive)
O=C(Cc1ccccc1)C(F)(F)F | 105% (inactive)
NC(CS/C(Cl)=C/Cl)C(=O)O (stereo not given) | 86.9% (inactive)
Cc1ccc(N2C(=O)C=CC2=O)cc1 | 90.9% (inactive)
COc1ccc(/C=C2/C(=O)ON=C2C)cc1 | 101% (inactive)
CC(C)Nc1ccc(Nc2ccc(NC(C)C)cc2)cc1 | 51.8% (inactive)
Cc1nnc(N/N=C/c2ccc([N+](=O)[O-])o2)[nH]c1=O | 16.2% (inactive)
CC(/C=N/NC(N)=S)Cc1ccc(C(C)C)cc1 (stereo not given) | 66.6% (inactive)
O=C(c1ccc(O)c(Br)c1)c1ccc(O)c(Br)c1 | 109% (inactive)
O=C(NOC(=O)c1ccccc1)c1ccccc1 | 106% (inactive)
CCCN(CCC)C(=O)c1ccc(C)cc1 | 81.2% (inactive)
S=C1SCN(Cc2cccs2)CN1Cc1cccs1 | 104% (inactive)
O=C(c1ccccc1)c1cc2ccccc2oc1=O | 86.3% (inactive)
CN(C)c1ccc(/C=C/c2sc3ccc4ccccc4c3[n+]2C)cc1 | -29.4% (active)
O=C1C=CC(=O)N1c1ccccc1 | 87.7% (inactive)
OC(c1cc(-c2ccc(Cl)cc2)nc2c(Cl)cccc12)C1CCCCN1 (stereo not given) | -44.1% (active)
CN(C)CCN(C)CC(C)(C)C(=O)/C=C/c1ccc(Cl)c(Cl)c1 | -64.1% [100 µM] (active)
O=S(=O)(O)c1cnccn1 | 104% (inactive)

Compound | growth
CCCCCCCCCCCC(=O)OC(C)C(=O)NCCCC (stereo not given) | 86% (inactive)
CN(C)c1ccc(/C=C/c2ccnc3ccccc23)cc1 | 23.5% (inactive)
CN=C(N)N/N=C(\C)c1ccc2c(c1)Cc1ccccc1-2 | -39.1% (active)
CCC[CH2][Sn]1([CH2]CCC)[O]C2C(CO)OC(n3ccc(N)nc3=O)C2[O]1 (stereo not given) | -93.9% (active)
CCNc1nnnn1CC | 102% (inactive)
CCOC(=O)C1=C(C(=O)c2ccccc2)C(c2cccc([N+](=O)[O-])c2)C(C(=O)c2ccccc2)=C(C(=O)OCC)N1 | 84.9% (inactive)
Nc1nc(N)c2cc(Sc3cccc(C(F)(F)F)c3)ccc2n1 | 57.6% (inactive)
NC(=S)Nc1ccc2c(c1)Cc1ccccc1-2 | 77.8% (inactive)
c1ccc2sc(SSN3CC4CCC(CC4)C3)nc2c1 | 100% (inactive)
Oc1ccccc1N=Cc1ccccc1 | 86.3% (inactive)
COC1=CC(=O)c2c(O)c3c(c(O)c2C1=O)CC(C)(O)OC3 (stereo not given) | 90.1% (inactive)
O=C(OC12CC3CC(CC(C3)C1)C2)c1ccc(NCc2cc(O)ccc2O)cc1 | -63.6% (active)
CC1CC(C)(C)OB(OC(C)CC(C)(C)OB2OC(C)CC(C)(C)O2)O1 (stereo not given) | 107% (inactive)
OC(Cc1cc(CC(O)(C(F)(F)F)C(F)(F)F)nc(CC(O)(C(F)(F)F)C(F)(F)F)c1)(C(F)(F)F)C(F)(F)F | 11.6% (inactive)
COc1ccc(C(Cn2ccnc2)Sc2ccc(Cl)c(Cl)c2)cc1 (stereo not given) | 69.7% (inactive)
Cn1ccc(=Nc2ccc(NC(=O)c3ccc(N=c4ccn(C)c5ccc([N+](=O)[O-])cc45)cc3)cc2)cc1 | 70% (inactive)
O=C(Nc1cccc(C(F)(F)F)c1)Oc1ccc(Cl)c2cccnc12 | 86.3% (inactive)
CN(C)CCSC1=Nc2ccc(Cl)cc2C(c2ccccc2Cl)N(C)C1 (stereo not given) | 52.4% (inactive)
CCCCCCCCCCCCCCCC[N+]1(C)CCCC1c1cccnc1 (stereo not given) | 41.4% (inactive)
COc1ccc(NC(=O)/C(=C/N2C(=O)/C(=C/c3ccc(OC)c(OC)c3)NC2=S)C(C)=O)cc1 | 83.1% (inactive)
